Experiment [1] addresses human Retinoic Acid Receptor gamma (RARg), RARG (gene 5916) (UniProt P13631). Description: ATG_RARg_TRANS: Attagene TRANS-FACTORIAL HepG2 Assay for human Retinoic Acid Receptor gamma (RARg) (AID 2283009; active = hit-call score of the fitted dose curve at least 0.9, where 1 is the maximum). The method, boiled down:
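HepG2, RARg-GAL4 TRANS system, 24 h exposure; reporter mRNA by RT-PCR + CE fluorescence; increase over DMSO.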

For experiment [2], the target named is human RAR-related Orphan Receptor gamma (RORg), RORC (gene 6097) (UniProt P51449). Description: ATG_RORg_TRANS: Attagene TRANS-FACTORIAL HepG2 Assay for human RAR-related Orphan Receptor gamma (RORg) (AID 2283011; active = hit-call score of the fitted dose curve at least 0.9, where 1 is the maximum). The method, boiled down: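 Readout: reporter transcript induction (RT-PCR, fluorescent primer extension, capillary electrophoresis) after 24 h compound exposure of transiently transfected HepG2 cells carrying a RORg-Gal4 chimera and GAL4-UAS reporters; DMSO served as baseline, with increasing signal fitted.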

Experiment [3] concerns the target Retinoic acid receptor RXR-alpha (Homo sapiens) (UniProt P19793). Description: ATG_RXRa_TRANS: Attagene TRANS-FACTORIAL HepG2 Assay for human Retinoid X Receptor alpha (RXRa) (AID 2283012; active = hit-call score of the fitted dose curve at least 0.9, where 1 is the maximum). The method, boiled down:
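Cells (HepG2) carried transiently transfected GAL4-responsive reporter units. Following a 24 h chemical incubation, reporter mRNA induction was read via RT-PCR fragment analysis; DMSO served as negative control and baseline.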

Experiment [4] has as its target human Retinoid X Receptor beta (RXRb), RXRB (gene 6257) (UniProt P28702). Description: ATG_RXRb_TRANS: Attagene TRANS-FACTORIAL HepG2 Assay for human Retinoid X Receptor beta (RXRb) (AID 2283013; active = hit-call score of the fitted dose curve at least 0.9, where 1 is the maximum). The method, boiled down: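 Multiplexed TRANS reporter assay in HepG2; 24 h dosing; reporter mRNA by RT-PCR/CE fluorescence; gain-of-signal relative to DMSO.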
Read-out in experiment [5]: E-selectin (Homo sapiens) (UniProt P16581)
The experiment in a line: BSK_3C_Eselectin: BioMAP Diversity Plus: 3C Assay for Eselectin Biomarker Activity (AID 2283015).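 For outcome: cell surface E-selectin protein quantified by ELISA 24 h after dosing.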 The settings on record: primary human endothelial cells (HUVEC); actives raise or lower the signal. The method, boiled down: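 Primary human umbilical vein endothelial cells (3C system) were dosed with chemical and cell-surface E-selectin measured by ELISA 24 h later. Bidirectional curve fitting used DMSO as negative control and baseline.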

Read-out in experiment [6]: Interleukin-1 alpha (IL1a), IL1A (gene 3552)
The experiment in a line: BSK_BE3C_IL1a: BioMAP Diversity Plus: BE3C Assay for Interleukin-1 alpha (IL1a) Biomarker Activity (AID 2283016). The settings on record: primary human bronchial epithelial cells; actives raise or lower the signal. The method, boiled down: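 Cultures of primary human bronchial epithelial cells receive test chemical. After 24 h, IL-1a is quantified by ELISA, while parallel wells are fixed in TCA and SRB-stained for total protein. Changes in either direction are fitted relative to DMSO.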

Read-out in experiment [7]: Monocyte Chemoattractant Protein-1 (MCP1), CCL2 (gene 6347)
Description: BSK_3C_MCP1: BioMAP Diversity Plus: 3C Assay for Monocyte Chemoattractant Protein-1 (MCP1) Biomarker Activity (AID 2283017). The settings on record: primary human endothelial cells (HUVEC); actives raise or lower the signal. The method, boiled down:
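Primary human umbilical vein endothelial cells (3C system) were exposed to test chemical for 24 h, after which MCP-1 was quantified by ELISA. Activity was fitted bidirectionally against DMSO as negative control and baseline.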

Read-out in experiment [8]: Human Leukocyte Antigen - DR isotype (HLADR), HLA-DRA (gene 3122)
Description: BSK_3C_HLADR: BioMAP Diversity Plus: 3C Assay for Human Leukocyte Antigen - DR isotype (HLADR) Biomarker Activity (AID 2283019). The settings on record: primary human endothelial cells (HUVEC); actives raise or lower the signal. The method, boiled down: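 Primary human umbilical vein endothelial cells (3C system) were dosed with compound and cell-surface HLA-DR was quantified by ELISA at 24 h. Activity was fitted bidirectionally against DMSO as negative control and baseline.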

Read-out in experiment [9]: Interleukin-8 (IL8), CXCL8 (gene 3576)
The experiment in a line: BSK_3C_IL8: BioMAP Diversity Plus: 3C Assay for Interleukin-8 (IL8) Biomarker Activity (AID 2283020). The settings on record: primary human endothelial cells (HUVEC); actives raise or lower the signal. The method, boiled down:
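Human vascular endothelial cells (umbilical vein) in the 3C system; IL-8 level detected by ELISA at 24 h post-dose, with DMSO as baseline.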

Read-out in experiment [10]: Monokine induced gamma interferon (MIG), CXCL9 (gene 4283)
Description: BSK_3C_MIG: BioMAP Diversity Plus: 3C Assay for Monokine induced gamma interferon (MIG) Biomarker Activity (AID 2283021).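 For AC50: MIG protein level measured by immunoassay in the treated endothelial cultures.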 The settings on record: primary human endothelial cells (HUVEC); actives raise or lower the signal. The method, boiled down:
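After 24 h of treatment, human umbilical vein endothelial cultures (3C system) had their MIG biomarker level determined by ELISA, with DMSO serving as negative control.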

A short description of experiment [11]: BSK_3C_SRB: Viability Assessment in the BioMAP Diversity Plus: 3C Assay (AID 2283023).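 Note: fitted both ways against DMSO so a hit may be signal rise or drop.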 Particulars: primary human endothelial cells (HUVEC). The method, boiled down:
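Primary human umbilical vein endothelial cells in the 3C system were read 24 h after compound dosing. Total protein was stained with 0.1% sulforhodamine B after 10% TCA fixation and read at 560 nm, with bidirectional fitting against DMSO as baseline.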

Read-out in experiment [12]: Matrix Metallopeptidase 1 (MMP1), MMP1 (gene 4312)
Description: BSK_BE3C_MMP1: BioMAP Diversity Plus: BE3C Assay for Matrix Metallopeptidase 1 (MMP1) Biomarker Activity (AID 2283024). Particulars: primary human bronchial epithelial cells; actives raise or lower the signal. The method, boiled down:
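Dose cells, wait 24 h, run MMP1 ELISA; cells are human bronchial epithelial primaries. Both increases and decreases relative to DMSO counted.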

Experiment [13] can be described thus: BSK_3C_Vis: BioMAP Diversity Plus: 3C Assay for Morphology Visualization (AID 2283025).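 Note: light microscopy image of cell morphology used as background control; fitted both ways so gain or loss versus DMSO counts.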 Particulars: primary human endothelial cells (HUVEC). The method, boiled down: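 Endothelial cells from human umbilical vein were treated with test chemicals for 24 h and inspected by light microscopy for changes in cell conformation.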
Read-out in experiment [14]: Pselectin, SELP (gene 6403)
Description: BSK_4H_Pselectin: BioMAP Diversity Plus: 4H Assay for Pselectin Biomarker Activity (AID 2283026). Particulars: primary human endothelial cells (HUVEC); actives raise or lower the signal. The method, boiled down:
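Human vascular endothelium from umbilical vein; P-selectin measured by ELISA at 24 h post-dose, with cytotoxicity checked by sulforhodamine B total-protein staining in parallel cultures (0.1% SRB after 10% TCA fixation, read at 560 nm).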

Experiment [15] is described as follows: BSK_4H_SRB: Viability Assessment in the BioMAP Diversity Plus: 4H Assay (AID 2283027).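 For AC50: curves fitted both ways versus DMSO so AC50 may be loss or gain.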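 Note: cells exposed to compound for 24 h before staining.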 The settings on record: primary human endothelial cells (HUVEC). The method, boiled down:
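Absorbance at 560 nm of SRB-stained total protein served as the viability read-out in confluent primary human umbilical vein endothelium 24 h after chemical treatment. Curves were fitted bidirectionally against DMSO as negative control.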

The nature of experiment [16]: BSK_BE3C_SRB: Viability Assessment in the BioMAP Diversity Plus: BE3C Assay (AID 2283028).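 Note: fitted both ways so AC50 may mark signal gain or loss versus DMSO.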 The settings on record: primary human bronchial epithelial cells. The method, boiled down:
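Human primary bronchial epithelial cells were exposed to test chemicals for 24 h. Total protein in parallel cultures was then measured by staining with 0.1% sulforhodamine B after 10% TCA fixation, with absorbance read at 560 nm. Activity was fitted bidirectionally against DMSO.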

Read-out in experiment [17]: Thrombomodulin, THBD (gene 7056)
The experiment in a line: BSK_3C_Thrombomodulin: BioMAP Diversity Plus: 3C Assay for Thrombomodulin Biomarker Activity (AID 2283029). The settings on record: primary human endothelial cells (HUVEC); actives raise or lower the signal. The method, boiled down: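 Thrombomodulin ELISA, human primary HUVEC, 24 h post-dose; data fitted in both directions relative to DMSO.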

In experiment [18] the target is human Thyroid Receptor alpha (THRa1), THRA (gene 7067) (UniProt P10827). Description: ATG_THRa1_TRANS: Attagene TRANS-FACTORIAL HepG2 Assay for human Thyroid Receptor alpha (THRa1) (AID 2283014; active = hit-call score of the fitted dose curve at least 0.9, where 1 is the maximum). The method, boiled down:
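HepG2 cells transiently transfected with multiplexed GAL4-UAS reporter units for exogenous chimeric THRa1-Gal4; reporter mRNA measured 24 h after dosing by RT-PCR, 6-FAM labelling, HpaI digestion and capillary electrophoresis. Gain-of-signal fitted versus DMSO baseline.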

Read-out in experiment [19]: Monocyte Chemoattractant Protein-1 (MCP1), CCL2 (gene 6347)
Description: BSK_4H_MCP1: BioMAP Diversity Plus: 4H Assay for Monocyte Chemoattractant Protein-1 (MCP1) Biomarker Activity (AID 2283018). Particulars: primary human endothelial cells (HUVEC); actives raise or lower the signal. The method, boiled down: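 Readout: MCP-1 ELISA on compound-treated HUVEC, sampled 24 h post-dosing. Baseline and negative control DMSO; bidirectional fit. Overt toxicity checked alongside by sulforhodamine B protein staining at time of biomarker measurement.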

Records with an inconclusive call do not appear. Active and inactive are the calls of the source. Rule for the calls, unless noted: active = hit-call score of the fitted dose curve at least 0.9, where 1 is the maximum; inactive = score below 0.9.

Chain of human Retinoic Acid Receptor gamma (RARg), RARG (gene 5916) (P13631 whole entry, looked up, the tested form may be a part): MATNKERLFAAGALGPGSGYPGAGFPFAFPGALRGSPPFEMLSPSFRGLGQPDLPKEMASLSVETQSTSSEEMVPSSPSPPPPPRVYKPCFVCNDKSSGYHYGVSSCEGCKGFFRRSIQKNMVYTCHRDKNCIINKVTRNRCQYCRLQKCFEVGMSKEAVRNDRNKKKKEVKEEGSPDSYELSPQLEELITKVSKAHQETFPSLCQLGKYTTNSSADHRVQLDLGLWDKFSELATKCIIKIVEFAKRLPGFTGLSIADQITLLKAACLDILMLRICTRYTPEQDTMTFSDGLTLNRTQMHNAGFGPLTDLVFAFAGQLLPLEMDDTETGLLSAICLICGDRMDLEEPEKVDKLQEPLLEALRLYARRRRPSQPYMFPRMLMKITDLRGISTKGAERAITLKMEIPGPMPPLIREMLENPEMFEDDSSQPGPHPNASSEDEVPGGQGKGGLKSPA
Chain of E-selectin (Homo sapiens) (P16581 whole entry, looked up): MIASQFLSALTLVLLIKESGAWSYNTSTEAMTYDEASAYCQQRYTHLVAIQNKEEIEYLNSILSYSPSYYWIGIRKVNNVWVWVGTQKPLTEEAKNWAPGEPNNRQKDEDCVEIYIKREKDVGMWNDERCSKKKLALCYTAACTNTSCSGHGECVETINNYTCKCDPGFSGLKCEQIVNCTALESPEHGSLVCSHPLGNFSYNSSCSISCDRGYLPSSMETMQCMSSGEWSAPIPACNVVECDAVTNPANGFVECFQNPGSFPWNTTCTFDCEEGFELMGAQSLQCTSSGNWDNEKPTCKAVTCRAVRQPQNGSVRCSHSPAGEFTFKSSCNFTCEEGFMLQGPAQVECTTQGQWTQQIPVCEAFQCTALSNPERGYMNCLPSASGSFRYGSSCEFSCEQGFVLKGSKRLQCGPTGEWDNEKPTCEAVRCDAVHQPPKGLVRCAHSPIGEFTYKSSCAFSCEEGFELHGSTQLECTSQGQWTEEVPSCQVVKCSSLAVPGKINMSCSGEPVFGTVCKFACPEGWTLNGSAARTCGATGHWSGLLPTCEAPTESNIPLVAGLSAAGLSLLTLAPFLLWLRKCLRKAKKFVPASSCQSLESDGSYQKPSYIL
Chain of human RAR-related Orphan Receptor gamma (RORg), RORC (gene 6097) (P51449 whole entry, looked up, the tested form may be a part): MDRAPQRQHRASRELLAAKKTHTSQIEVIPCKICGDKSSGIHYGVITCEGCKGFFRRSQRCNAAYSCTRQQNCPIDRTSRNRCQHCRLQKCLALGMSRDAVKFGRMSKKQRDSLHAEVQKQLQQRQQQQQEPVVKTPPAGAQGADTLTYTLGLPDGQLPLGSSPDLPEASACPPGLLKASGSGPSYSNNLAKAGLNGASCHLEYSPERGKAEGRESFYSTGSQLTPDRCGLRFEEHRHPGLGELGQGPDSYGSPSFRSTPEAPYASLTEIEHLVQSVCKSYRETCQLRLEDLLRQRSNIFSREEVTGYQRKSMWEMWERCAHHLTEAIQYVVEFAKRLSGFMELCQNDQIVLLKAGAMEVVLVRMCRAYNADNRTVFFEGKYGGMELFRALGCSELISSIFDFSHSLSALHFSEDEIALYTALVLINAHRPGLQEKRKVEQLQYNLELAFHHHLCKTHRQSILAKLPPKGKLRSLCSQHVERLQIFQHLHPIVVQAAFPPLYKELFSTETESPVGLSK
Chain of Retinoic acid receptor RXR-alpha (Homo sapiens) (P19793 whole entry, looked up, the tested form may be a part): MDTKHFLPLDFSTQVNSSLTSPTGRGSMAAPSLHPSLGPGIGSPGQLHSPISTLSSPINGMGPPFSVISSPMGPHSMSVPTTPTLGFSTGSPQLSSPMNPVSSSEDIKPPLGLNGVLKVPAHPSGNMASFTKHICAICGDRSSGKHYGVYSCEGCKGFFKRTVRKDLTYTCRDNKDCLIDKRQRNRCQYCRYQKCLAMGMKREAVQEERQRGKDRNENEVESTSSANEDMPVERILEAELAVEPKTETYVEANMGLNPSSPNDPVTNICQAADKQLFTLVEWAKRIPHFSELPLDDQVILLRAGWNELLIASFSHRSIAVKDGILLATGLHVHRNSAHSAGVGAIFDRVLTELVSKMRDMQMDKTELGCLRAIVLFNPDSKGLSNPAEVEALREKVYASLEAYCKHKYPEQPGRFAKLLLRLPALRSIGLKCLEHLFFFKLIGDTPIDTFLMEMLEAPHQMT
Chain of human Thyroid Receptor alpha (THRa1), THRA (gene 7067) (P10827 whole entry, looked up, the tested form may be a part): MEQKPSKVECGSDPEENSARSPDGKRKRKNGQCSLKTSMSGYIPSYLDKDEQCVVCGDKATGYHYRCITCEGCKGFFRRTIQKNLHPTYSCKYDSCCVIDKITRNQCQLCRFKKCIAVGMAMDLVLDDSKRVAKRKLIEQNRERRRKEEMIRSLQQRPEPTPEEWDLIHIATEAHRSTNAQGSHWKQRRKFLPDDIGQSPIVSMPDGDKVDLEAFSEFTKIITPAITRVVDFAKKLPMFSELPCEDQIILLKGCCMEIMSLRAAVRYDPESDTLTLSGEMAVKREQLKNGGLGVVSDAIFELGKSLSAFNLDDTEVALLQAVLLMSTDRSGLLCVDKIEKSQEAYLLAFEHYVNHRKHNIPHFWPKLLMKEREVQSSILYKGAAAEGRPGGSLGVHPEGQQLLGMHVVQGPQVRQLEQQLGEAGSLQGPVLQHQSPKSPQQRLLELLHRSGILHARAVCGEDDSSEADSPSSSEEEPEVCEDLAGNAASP
Chain of human Retinoid X Receptor beta (RXRb), RXRB (gene 6257) (P28702 whole entry, looked up): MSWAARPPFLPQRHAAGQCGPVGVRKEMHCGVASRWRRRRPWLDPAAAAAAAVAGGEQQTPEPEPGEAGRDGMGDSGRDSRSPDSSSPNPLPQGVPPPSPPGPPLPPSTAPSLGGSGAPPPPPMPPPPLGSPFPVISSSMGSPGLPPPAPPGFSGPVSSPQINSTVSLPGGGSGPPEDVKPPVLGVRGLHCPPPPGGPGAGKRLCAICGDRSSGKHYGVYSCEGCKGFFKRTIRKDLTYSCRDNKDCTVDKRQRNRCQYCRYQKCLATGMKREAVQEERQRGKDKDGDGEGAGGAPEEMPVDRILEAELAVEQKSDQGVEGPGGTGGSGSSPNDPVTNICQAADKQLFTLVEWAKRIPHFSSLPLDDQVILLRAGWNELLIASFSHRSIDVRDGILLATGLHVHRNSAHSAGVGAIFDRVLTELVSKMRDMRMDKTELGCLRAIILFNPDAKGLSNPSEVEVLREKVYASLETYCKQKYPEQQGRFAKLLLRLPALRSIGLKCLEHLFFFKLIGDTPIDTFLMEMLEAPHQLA

The AC50 is the concentration at which the activity in the assay is half-maximal. As for `N#CC(CCc1ccc(Cl)cc1)(Cn1cncn1)c1ccccc1` (configuration not stated), the molecule was classed as inactive in experiment [1], in experiment [2], in experiment [3], in [4], in experiment [5] and in [6]. Also, the result in experiment [7], in experiment [8], in [9], in experiment [10], in experiment [12] and in [14] was inactive. Also, the outcome in experiment [15] and in experiment [17] was inactive. Also, the AC50 in [11] is 20 µM (active); in experiment [13], 39 µM (active); in [16], 13.5 µM (active).

As to `CCc1nn(C)c(C(=O)NCc2ccc(C(C)(C)C)cc2)c1Cl`, the call in experiment [1], in [2], in [12] and in experiment [17] was inactive. Besides, the AC50 in experiment [18] was 0.157 µM (active); in experiment [5], 20 µM (active); in experiment [6], 20 µM (active); in experiment [7], 28.4 µM (active); in experiment [19] it was 20 µM (active); in experiment [8] it was 17.3 µM (active). For the same molecule, the AC50 in experiment [9] is 20 µM (active); in experiment [10], 34 µM (active); in [11] it was 25.3 µM (active); in experiment [13], 37.2 µM (active); in experiment [14], 26.9 µM (active); in experiment [15], 33.7 µM (active). In [16], the AC50 is 30.2 µM (active).

Turning to `CCCCC(CC)COC(=O)c1ccccc1C(=O)OCC(CC)CCCC` (configuration not stated), the outcome in experiment [1], in [2], in experiment [3], in experiment [4], in experiment [18] and in [5] was inactive. Moreover, the result in experiment [6], in experiment [7], in [9], in [10], in [12] and in experiment [15] was inactive. In addition, in [17], the outcome was inactive. The AC50 in experiment [8] was 15.5 µM (active); in experiment [11] it was 10.5 µM (active); in [13], 39 µM (active); in experiment [14], 15.6 µM (active); in [16] it was 11 µM (active).

The values above are taken from PubChem BioAssay (EPA / NIEHS).
